Measured values taken from PubChem BioAssay (NCATS).
Results filed as inconclusive are left out. Entries that show only a call come without a potency. Active and inactive are the calls of the source. Calls come from the whole dose curve; as a rule, active = well fitted curve in the direction sought with a large enough effect; inconclusive = small, poorly fitted or top-dose-only effect, or another doubt; inactive = no such curve, though single readings can be large; an effect the other way counts as inactive or inconclusive.

Key:
[1] = qHTS of pediatric cancer cell lines to identify multiple opportunities for drug repurposing: Primary screen for A673 cells (AID 1347092); note: nearly all actives have a fitted effect of over 45% in size; note: potency is the fitted concentration of half-maximal effect
Outline: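 Cell viability of A673 measured by CellTiter-Glo ATP luminescence after 48 hours compound exposure. Dilution series spanned 0.78 nM to 46 µM (MIPE, 11-point) or 0.59 nM to 46 µM (NPC, 8-point); bortezomib 2.3 uM positive control.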

[2] = qHTS of pediatric cancer cell lines to identify multiple opportunities for drug repurposing: Primary screen for BT-37 cells (AID 1347094); note: potency is the fitted concentration of half-maximal effect
Outline: (§1)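 Plated cells (500-1,000 per well, growth media) were allowed to settle for 5 hours, treated with compound dilutions for 48 hours, then lysed with CellTiter-Glo for 15 min at room temperature before luminescence reading.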

[3] = qHTS of pediatric cancer cell lines to identify multiple opportunities for drug repurposing: Primary screen for NB-EBc1 cells (AID 1347095); note: potency is the fitted concentration of half-maximal effect
Outline: as §1

[4] = qHTS of pediatric cancer cell lines to identify multiple opportunities for drug repurposing: Primary screen for U-2 OS cells (AID 1347096); note: nearly all actives have a fitted effect of over 50% in size
Outline: (§2)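 Cells (500-1,000/well) rested 5 h, then received compounds for 48 h; metabolically active cells were measured by CellTiter-Glo luminescence. Final concentrations spanned up to 46 µM (MIPE, 11-point) or 0.59 nM-46 µM (NPC, 8-point) in primary screens, 11-point in follow-ups.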

[5] = qHTS of pediatric cancer cell lines to identify multiple opportunities for drug repurposing: Primary screen for Saos-2 cells (AID 1347097); note: nearly all actives have a fitted effect of over 40% in size
Outline: as §1

[6] = qHTS of pediatric cancer cell lines to identify multiple opportunities for drug repurposing: Primary screen for SK-N-SH cells (AID 1347098); note: nearly all actives have a fitted effect of over 65% in size; note: potency is the fitted concentration of half-maximal effect
Outline: as §2

[7] = qHTS of pediatric cancer cell lines to identify multiple opportunities for drug repurposing: Primary screen for NB1643 cells (AID 1347099); note: nearly all actives have a fitted effect of over 50% in size; note: potency is the fitted concentration of half-maximal effect
Outline: as §1

[8] = qHTS of pediatric cancer cell lines to identify multiple opportunities for drug repurposing: Primary screen for LAN-5 cells (AID 1347100); note: potency is the fitted concentration of half-maximal effect
Outline: as §2

[9] = qHTS of pediatric cancer cell lines to identify multiple opportunities for drug repurposing: Primary screen for Rh18 cells (AID 1347102); note: nearly all actives have a fitted effect of over 65% in size; note: potency is the fitted concentration of half-maximal effect
Outline: as §2

[10] = qHTS of pediatric cancer cell lines to identify multiple opportunities for drug repurposing: Primary screen for OHS-50 cells (AID 1347103); note: nearly all actives have a fitted effect of over 40% in size; note: potency is the fitted concentration of half-maximal effect
Outline: as §2

[11] = qHTS of pediatric cancer cell lines to identify multiple opportunities for drug repurposing: Primary screen for RD cells (AID 1347104); note: nearly all actives have a fitted effect of over 55% in size; note: potency is the fitted concentration of half-maximal effect
Outline: as §1

[12] = qHTS of pediatric cancer cell lines to identify multiple opportunities for drug repurposing: Primary screen for MG 63 (6-TG R) cells (AID 1347105); note: nearly all actives have a fitted effect of over 50% in size; note: potency is the fitted concentration of half-maximal effect
Outline: as §1

[13] = qHTS of pediatric cancer cell lines to identify multiple opportunities for drug repurposing: Primary screen for control Hh wild type fibroblast cells (AID 1347106);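 note: series mostly up to about 46 µM; a drop in luminescence marks cytotoxicity and a rise apparent proliferation; nearly all actives have a fitted effect of over 55% in size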
Outline: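 Viability after 48 h compound treatment at 37C, 500-1,000 cells/well, read as ATP luminescence with CellTiter-Glo. Primary screens used 11-point (MIPE, 0.78 nM-46 µM) or 8-point (NPC, 0.59 nM-46 µM) final concentrations; follow-up screens used 11-point dilutions.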

[14] = qHTS of pediatric cancer cell lines to identify multiple opportunities for drug repurposing: Primary screen for Rh30 cells (AID 1347107); note: nearly all actives have a fitted effect of over 75% in size; note: potency is the fitted concentration of half-maximal effect
Outline: as §2

[15] = qHTS of pediatric cancer cell lines to identify multiple opportunities for drug repurposing: Primary screen for Rh41 cells (AID 1347108); note: nearly all actives have a fitted effect of over 70% in size; note: potency is the fitted concentration of half-maximal effect
Outline: as §1

[16] = qHTS of pediatric cancer cell lines to identify multiple opportunities for drug repurposing: Primary screen for BT-12 cells (AID 1347101); note: nearly all actives have a fitted effect of over 25% in size
Outline: as §2

[17] = qHTS of pediatric cancer cell lines to identify multiple opportunities for drug repurposing: Primary screen for SK-N-MC cells (AID 1347093); note: potency is the fitted concentration of half-maximal effect
Outline: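 Metabolically active cells were quantified by ATP-dependent luminescence (CellTiter-Glo, 15 min at room temperature) following 48 h treatment. Cells had been plated at 500-1,000 per well and settled for 5 h beforehand.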

[18] = qHTS of pediatric cancer cell lines to identify multiple opportunities for drug repurposing: Confirmatory screen for A673 cells (AID 1347110);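 note: potency is the fitted concentration of half-maximal effect; cells exposed to compound for 48 h before the viability read; nearly all actives have a fitted effect of over 65% in size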
Outline: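 Viability was read as ATP luminescence (CellTiter-Glo) after 48 h of compound exposure at 37 C in A673 cells seeded at 500-1,000/well. Titrations reached 46 uM final, with 11 points in the confirmatory screen. Concentration-response curves were fitted directly.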

[19] = qHTS of pediatric cancer cell lines to identify multiple opportunities for drug repurposing: Confirmatory screen for SK-N-MC cells (AID 1347111);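 note: potency is the fitted concentration of half-maximal effect; cells exposed to compound for 48 h before the readout; nearly all actives have a fitted effect of over 70% in size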
Outline: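 Seed 500-1,000 cells/well; rest 5 h at 37 degrees C. Pin-transfer compounds, 11-point titration. Incubate 48 h. Add CellTiter-Glo, 15 min RT, read luminescence.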

CCCNC(=O)NS(=O)(=O)c1ccc(Cl)cc1
Potency [1]: inactive
Potency [2]: inactive
Potency [3]: inactive
Potency [4]: inactive
Potency [5]: inactive
Potency [6]: inactive
Potency [7]: inactive
Potency [8]: inactive
Potency [9]: inactive
Potency [10]: inactive
Potency [11]: inactive
Potency [12]: inactive
Potency [13]: inactive
Potency [14]: inactive
Potency [15]: inactive

O=C(CCc1ccc(O)cc1)c1c(O)cc(O)cc1O[C@@H]1O[C@H](CO)[C@H](O)[C@H](O)[C@H]1O
Potency [1]: inactive
Potency [2]: inactive
Potency [3]: inactive
Potency [4]: inactive
Potency [5]: inactive
Potency [7]: 26.4 µM (active)
Potency [8]: inactive
Potency [16]: inactive
Potency [9]: inactive
Potency [10]: inactive
Potency [11]: inactive
Potency [12]: inactive
Potency [13]: inactive
Potency [14]: inactive
Potency [15]: inactive

CCCCC1C(=O)N(c2ccccc2)N(c2ccccc2)C1=O
Potency [1]: inactive
Potency [2]: inactive
Potency [3]: inactive
Potency [4]: inactive
Potency [6]: inactive
Potency [7]: inactive
Potency [16]: inactive
Potency [9]: inactive
Potency [11]: inactive
Potency [13]: inactive
Potency [14]: inactive
Potency [15]: inactive

COc1ccc2c(Oc3ccc(NC(=O)c4c(C)n(CC(C)(C)O)n(-c5ccccc5)c4=O)nc3)ccnc2c1
Potency [1]: inactive
Potency [17]: 29.6 µM (active)
Potency [4]: inactive
Potency [7]: inactive
Potency [8]: inactive
Potency [10]: 5.44 µM (active)
Potency [11]: inactive
Potency [12]: inactive
Potency [13]: inactive
Potency [14]: inactive
Potency [15]: inactive

C=C1C(=O)OC(CCCCCCCC)C1C(=O)O (stereo unspecified)
Potency [1]: inactive
Potency [2]: inactive
Potency [4]: inactive
Potency [7]: inactive
Potency [8]: inactive
Potency [16]: inactive
Potency [10]: inactive
Potency [11]: inactive
Potency [12]: inactive
Potency [13]: inactive
Potency [14]: inactive
Potency [15]: inactive

N#C[C@H]1C[C@H]2C[C@@H]2N1C(=O)[C@@H](N)C12CC3CC(CC(O)(C3)C1)C2
Potency [1]: inactive
Potency [2]: inactive
Potency [3]: inactive
Potency [4]: inactive
Potency [6]: 24.1 µM (active)
Potency [16]: inactive
Potency [10]: inactive
Potency [11]: inactive
Potency [13]: inactive
Potency [15]: inactive

CC(C)(Cc1ccc2ccccc2c1)NC[C@@H](O)COc1cccc(Cl)c1C#N
Potency [1]: 14.8 µM (active)
Potency [2]: 19.3 µM (active)
Potency [3]: 2.35 µM (active)
Potency [4]: inactive
Potency [5]: inactive
Potency [6]: 24.1 µM (active)
Potency [8]: 18.7 µM (active)
Potency [9]: inactive
Potency [10]: inactive
Potency [11]: inactive
Potency [12]: inactive
Potency [13]: inactive
Potency [14]: inactive

CC(C)OC(=O)C(C)(C)Oc1ccc(C(=O)c2ccc(Cl)cc2)cc1
Potency [1]: inactive
Potency [17]: 20.9 µM (active)
Potency [4]: inactive
Potency [6]: inactive
Potency [8]: inactive
Potency [9]: inactive
Potency [11]: inactive
Potency [12]: inactive
Potency [13]: inactive
Potency [14]: inactive
Potency [15]: inactive

CC(C)NCC(O)COc1cccc2[nH]ccc12 (stereo unspecified)
Potency [1]: inactive
Potency [2]: inactive
Potency [3]: inactive
Potency [4]: inactive
Potency [6]: inactive
Potency [7]: inactive
Potency [8]: inactive
Potency [16]: inactive
Potency [9]: inactive
Potency [10]: inactive
Potency [11]: inactive
Potency [12]: inactive
Potency [13]: inactive
Potency [14]: inactive
Potency [15]: inactive

C[C@]12CC[C@@H]3c4ccc(O)cc4C[C@@H](CCCCCCCCCS(=O)CCCC(F)(F)C(F)(F)F)[C@H]3[C@H]1CC[C@H]2O (stereo partly specified)
Potency [1]: inactive
Potency [3]: inactive
Potency [4]: inactive
Potency [6]: inactive
Potency [7]: inactive
Potency [12]: inactive
Potency [13]: inactive

NC(=O)c1cccc2[nH]c(-c3ccc([C@H]4CCCN4)cc3F)nc12
Potency [1]: 11.8 µM (active)
Potency [3]: 18.7 µM (active)
Potency [4]: inactive
Potency [5]: inactive
Potency [16]: inactive
Potency [9]: inactive
Potency [11]: inactive
Potency [13]: inactive
Potency [14]: inactive
Potency [15]: inactive

CNC1CCC(N(Cc2cccc(-c3ccncc3)c2)C(=O)c2sc3c(F)ccc(F)c3c2Cl)CC1 (stereo unspecified)
Potency [1]: 23.5 µM (active)
Potency [17]: 1.18 µM (active)
Potency [6]: 19.2 µM (active)
Potency [7]: 18.7 µM (active)
Potency [11]: 10.5 µM (active)
Potency [12]: 23.5 µM (active)
Potency [15]: 18.7 µM (active)
Potency [18]: 20.8 µM (active)
Potency [19]: 11.7 µM (active)

O=C(Nc1ccccc1-c1cn2c(CN3CCNCC3)csc2n1)c1cnc2ccccc2n1
Potency [1]: 18.7 µM (active)
Potency [2]: 27.3 µM (active)
Potency [3]: inactive
Potency [4]: inactive
Potency [7]: 13.2 µM (active)
Potency [8]: 20.9 µM (active)
Potency [9]: 8.33 µM (active)
Potency [10]: 27.3 µM (active)
Potency [11]: 33.2 µM (active)
Potency [12]: 23.5 µM (active)
Potency [14]: 23.5 µM (active)
Potency [15]: 20.9 µM (active)

CN(C)CCC=C1c2ccccc2COc2ccc(CC(=O)O)cc21
Potency [1]: 18.7 µM (active)
Potency [2]: inactive
Potency [3]: inactive
Potency [4]: inactive
Potency [5]: inactive
Potency [8]: inactive
Potency [16]: inactive
Potency [9]: inactive
Potency [10]: inactive
Potency [13]: inactive
Potency [15]: inactive

CC(C)n1cnc2c(NCCCCCCNC(=O)OC(C)(C)C)nc(NCCO)nc21
Potency [1]: 18.7 µM (active)
Potency [3]: inactive
Potency [4]: inactive
Potency [6]: inactive
Potency [7]: inactive
Potency [11]: 33.2 µM (active)
Potency [12]: inactive
Potency [13]: inactive
